{
  "source": "the supplement of paper PMC8540655",
  "note": "Values without a mark were called inactive.",
  "data": [
    {"system": "Aedes aegypti larvae", "assay": "larval motility relative to same well at 0 h (fraction); higher = more motile (less active compound), active = 0.4 or less", "conditions": "10 µM; 24 h", "outline": "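Aedes aegypti larvae, hatched in pond salt solution with yeast at 25 °C and collected after 18–24 h, were dispensed at about 10 per well (100 µL) in 96-well plates. Compounds were tested at 10 µM, 1% v/v DMSO, with solvent and larvicide control wells on each plate. INVAPP movies (200 frames, 100 ms intervals) were recorded at 0, 2 and 24 h. Relative motility is each well's score divided by its 0 h score, median of three independent larval batches.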", "values": [
      {"smiles": "CCNC(=O)Nc1cn2c(-c3ncc(CC)cn3)cc(-c3cccnc3)cc2n1", "larval motility": 0.894},
      {"smiles": "O=c1cc(Nc2ccc3ccccc3c2)[nH]c(=O)[nH]1", "larval motility": 0.778},
      {"smiles": "N=C(N)NCCCCC(=O)Nc1cc(C(F)(F)F)cc(NC(=O)c2cc(C(=O)Nc3cc(C(F)(F)F)cc(NC(=O)CCCCNC(=N)N)c3O[C@@H]3CCNC3)ncn2)c1O[C@@H]1CCNC1", "larval motility": 0.764},
      {"smiles": "O=C(NCc1ncc(C(F)(F)F)cc1Cl)c1c(Cl)cccc1Cl", "larval motility": 1.42},
      {"smiles": "O=C(O)C(Cc1c[nH]c2ccccc12)N1C(=O)c2ccccc2C1=O", "note": "(centres undefined)", "larval motility": 1.18},
      {"smiles": "Nc1nc(O)c(Br)c(-c2ccccc2)n1", "larval motility": 0.648},
      {"smiles": "C[C@@H](NC(=O)c1ccccc1-c1ccccc1)B(O)O", "larval motility": 0.615},
      {"smiles": "CCN(CC)S(=O)(=O)c1ccc(Cl)c(C(=O)Nc2sc3c(c2C#N)CCCC3)c1", "larval motility": 2.15},
      {"smiles": "CCCCSc1nc(N)c2[nH]c(=O)c(=O)n(Cc3ccccc3)c2n1", "larval motility": 1.51},
      {"smiles": "CSc1ccc2c(c1)C(N1CCN(C)CC1)Cc1ccccc1S2", "note": "(centres undefined)", "larval motility": 0.827},
      {"smiles": "Fc1ccc2c(/C=C/c3nnn[nH]3)c[nH]c2c1", "larval motility": 1.39},
      {"smiles": "O=c1cc(OCc2ccccc2)ccn1Cc1ccccc1", "larval motility": 1.69},
      {"smiles": "CCCCN1C[C@H](O)[C@@H](O)[C@H](O)[C@H]1CO", "larval motility": 0.809},
      {"smiles": "COc1ccc(CNC(=O)C2CCN([C@H](C)c3cccc4ccccc34)CC2)cc1", "larval motility": 0.922},
      {"smiles": "O=C(NCc1ccc(F)cc1)c1c(O)c2ncccc2[nH]c1=O", "larval motility": 0.908},
      {"smiles": "CC[C@@]1(O)C(=O)OCc2c1cc1n(c2=O)Cc2cc3c(CN(C)C)c(O)ccc3nc2-1", "larval motility": 0.876},
      {"smiles": "COc1ccc(C2CNC(=O)C2)cc1OC1CCCC1", "note": "(centres undefined)", "larval motility": 0.959},
      {"smiles": "COc1cc(NC(=O)CN2C(=O)NC(c3ccccc3)(c3ccccc3)C2=O)cc(OC)c1", "larval motility": 1.08},
      {"smiles": "CCOC(=O)Nc1cc(NC(C)CC(C)CN(CC)CC)c2nc(-c3ccccc3)c(-c3ccccc3)nc2n1", "note": "(centres undefined)", "larval motility": 1.04},
      {"smiles": "CC(C)(C)c1cccc(-c2nc3cc(C(=N)N)ccc3[nH]2)c1O", "larval motility": 0.466},
      {"smiles": "CC1(C)CC(NC(=O)C(=O)Nc2ccc(Cl)cc2)CC(C)(C)N1", "larval motility": 0.896},
      {"smiles": "O=C(NCc1ccccc1Cl)c1cnc2ccccc2n1", "larval motility": 0.674},
      {"smiles": "CC1CCc2c(N3CCC(O)CC3)c(F)cc3c(=O)c(C(=O)O)cn1c23", "note": "(centres undefined)", "larval motility": 0.744},
      {"smiles": "CC(=O)NC[C@H]1CN(c2ccc(N3CCSCC3)c(F)c2)C(=O)O1", "larval motility": 1.07},
      {"smiles": "O=c1cc(NCCCN[C@@H]2CCOc3c(Br)cc(Br)cc32)[nH]c2ccsc12", "larval motility": 1.28},
      {"smiles": "CC(N)C12CC3CC(CC(C3)C1)C2", "note": "(centres undefined)", "larval motility": 0.773},
      {"smiles": "O=S(=O)(Nc1ccc(O)cc1)c1cccc2cccnc12", "larval motility": 0.629},
      {"smiles": "CO[C@@]1(NC(=O)Cc2cccs2)C(=O)N2C(C(=O)O)=C(COC(N)=O)CS[C@@H]21", "larval motility": 1.17},
      {"smiles": "COc1ccc(C[C@@H](C)[C@@H](C)Cc2ccc(OC)c(OC)c2)cc1OC", "larval motility": 0.813},
      {"smiles": "Oc1cc(-c2cccc3ccccc23)[nH]n1", "larval motility": 0.554},
      {"smiles": "O=S(=O)(NCB(O)O)c1cc2c(Cl)ccc(Cl)c2s1", "larval motility": 0.742},
      {"smiles": "CCc1oc2ccccc2c1C(=O)c1ccc(O)cc1", "larval motility": 1.17},
      {"smiles": "COc1ccc(NS(=O)(=O)c2ccc(Cl)s2)cn1", "larval motility": 1.43},
      {"smiles": "O=C(/C=C/n1cnc(-c2cc(C(F)(F)F)cc(C(F)(F)F)c2)n1)NNc1cnccn1", "larval motility": 1},
      {"smiles": "CN(C(=O)C1(c2ccc(Cl)cc2)CCC1)c1ccccc1", "larval motility": 1.21},
      {"smiles": "CC(=O)O[C@H]1C[C@@]2(C)[C@@H](C[C@@H](O)[C@H]3[C@@]4(C)CC[C@@H](O)[C@@H](C)[C@@H]4CC[C@@]32C)/C1=C(\\CCC=C(C)C)C(=O)O", "larval motility": 0.825},
      {"smiles": "O=C(NNC(=S)Nc1ccc(Cl)cc1)c1ccncc1", "larval motility": 0.45},
      {"smiles": "CCCCCCCCC(CP(=O)(O)C(C)N)C(=O)O", "note": "(centres undefined)", "larval motility": 1.09},
      {"smiles": "CC(=O)N[C@H](C)C(=O)N[C@H](Cc1ccccc1)C(=O)O", "larval motility": 0.597}
    ]}
  ]
}
